Experiment [1] has as its system MILI (PIWIL2) piRISC loaded with piRNA #1 (26 nt). Briefly: pre-steady-state target cleavage rate (min^-1); guide: piRNA #1 5'p-UGAGGUAGUAGGUUGUAUAGUAUCCA; higher = faster piRNA-guided slicing of the target. As to conditions: auxiliary factor: 500 nM mouse GTSF1. A digest of the protocol:
(§1)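 Using HEPES–potassium acetate buffer at 33 °C, 1 nM active affinity-purified piRISC with a single synthetic guide was mixed with 0.1 nM transcribed, DNA-blocked target RNA library for 0–8 or 0–960 min, with or without 500 nM GTSF1 partner protein. Uncleaved targets were sequenced and normalised to depth and to weakly complementary targets, and three trials were pooled with k3 capped at 0.0001 min^-1. A burst-and-steady-state fit gave the pre-steady-state cleavage rate.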

The subject of experiment [2] is EfPiwi piRISC loaded with piRNA #1 (26 nt). Briefly: pre-steady-state target cleavage rate (min^-1); auxiliary factor: 500 nM Ephydatia muelleri Gtsf1; guide: piRNA #1 5'p-UGAGGUAGUAGGUUGUAUAGUAUCCA; MIWI and MILI are mouse PIWI proteins and EfPiwi is from a freshwater sponge; tags in brackets are library labels; higher = faster piRNA-guided slicing of the target. A digest of the protocol:
as §1

± gives the standard deviation.

The record followed here is the supplement of paper PMC10338343.

As to GGAGACCAUACUAUAAAACCUACUACCUCA, the “pre-steady-state target cleavage rate” value in experiment [1] turned out to be 0.2 ± 0.016; in experiment [2], 0.00433 ± 0.0026.

Consider GGAGACCUUACUUAUACAACCUACUACCUCA, for which the “pre-steady-state target cleavage rate” value turned out to be 0.0994 ± 0.014 in experiment [1] and 0.00736 ± 0.0041 in experiment [2].

Take GGAGACCUUACUAUACAACCUAGUUCCUCA: the “pre-steady-state target cleavage rate” value in experiment [1] was 0.0143 ± 0.0048; in experiment [2], 0.00334 ± 0.0033.

As to GGAGAGCAUAGUAUACAACCUACUACCUCA, the “pre-steady-state target cleavage rate” value in experiment [1] came to 0.0921 ± 0.0087; in experiment [2] it was 0.0077 ± 0.0045.

Consider GGAGUGGAUACUAUACAACCUACUACUCUCA, for which the “pre-steady-state target cleavage rate” value in experiment [1] was found to be 0.14 ± 0.012; in experiment [2], 0.00513 ± 0.0029.

For GGAGAGGAUACUAUACAACCAUCUACCUCA, the “pre-steady-state target cleavage rate” value is 0.00516 ± 0.0022 in experiment [1] and 0.0052 ± 0.002 in experiment [2].

GGAGACGAUACUAUACCACCUACUACCUCA: the “pre-steady-state target cleavage rate” value in experiment [1] amounted to 0.168 ± 0.015; in experiment [2], 0.0106 ± 0.0037.

With GGAGACCAUACUAUACAACCUAAUACCUCA, the “pre-steady-state target cleavage rate” value in experiment [1] stood at 0.117 ± 0.018; in experiment [2] it was 0.00857 ± 0.0039.

As for GGAGACCAUACUAUUCAACCUACUACGUCA, the “pre-steady-state target cleavage rate” value in experiment [1] amounted to 0.0881 ± 0.013; in experiment [2], 0.00376 ± 0.0034.

Take GGAGACGUUACUAUACAACCUAGUACCUCA: the “pre-steady-state target cleavage rate” value in experiment [1] turned out to be 0.0428 ± 0.0087; in experiment [2] it was 0.00427 ± 0.0015.

For GGAGACCACACUAUACAACCUACUACCUCA, the figures for the “pre-steady-state target cleavage rate” value in experiment [1] and in experiment [2] were 0.221 ± 0.042 and 0.0344 ± 0.015, respectively.

With GGAGAGCAUACUAAACAACCUACUACCUCA, the figures for the “pre-steady-state target cleavage rate” value in experiment [1] and in experiment [2] were 0.158 ± 0.015 and 0.00417 ± 0.0033, respectively.

For GGAGAGGAUGACUAUACAACCUACUACCUCA, the “pre-steady-state target cleavage rate” value amounted to 0.0775 ± 0.015 in experiment [1] and 0.01 ± 0.006 in experiment [2].

As for GGAGACGAUACUAUACAACCUACAACGUCA, the figures for the “pre-steady-state target cleavage rate” value in experiment [1] and in experiment [2] were 0.00524 ± 0.0044 and 0.00349 ± 0.0012, respectively.

Regarding GGAGACGAUUCUAUAGAACCUACUACCUCA, the “pre-steady-state target cleavage rate” value is 0.172 ± 0.012 in experiment [1] and 0.00226 ± 0.0018 in experiment [2].

As to GGAGACCAUACAAAACAACCUACUACCUCA, the “pre-steady-state target cleavage rate” value in experiment [1] was 0.0496 ± 0.014; in experiment [2], 0.00423 ± 0.0037.

In the case of GGAGAGGAUACUAUACAACCUAUCUACCUCA, the “pre-steady-state target cleavage rate” value was 0.128 ± 0.012 in experiment [1] and 0.00568 ± 0.0029 in experiment [2].

Regarding GGAGAGGAUACUAUACAACUUACUACCUCA, the “pre-steady-state target cleavage rate” value stood at 0.0186 ± 0.0027 in experiment [1] and 0.0083 ± 0.0042 in experiment [2].

On to “GGAGACCUAUGUAUACAACCUACUACCUCG [g2:g19:cont:t1G]”, for which the results for the “pre-steady-state target cleavage rate” value in experiment [1] and in experiment [2] were 0.0649 ± 0.0098 and 0.00909 ± 0.0048, respectively.

As for GGAGUGGAUACUAUGCAACCUACUACCUCA, the “pre-steady-state target cleavage rate” value was 0.192 ± 0.009 in experiment [1] and 0.09 ± 0.035 in experiment [2].

In the case of GGAGACCAUACUAUACAACCUUCUACCACA, the results for the “pre-steady-state target cleavage rate” value in experiment [1] and in experiment [2] were 0.00753 ± 0.0037 and 0.00301 ± 0.0027, respectively.

For GGAGUGGAUACUAUACAACCUACUCCCUCA, the “pre-steady-state target cleavage rate” value turned out to be 0.0191 ± 0.0045 in experiment [1] and 0.00426 ± 0.0017 in experiment [2].

Regarding “GGAGACCUAACUAUACAACCUACUACCUCG [g2:g21:cont:t1G]”, the “pre-steady-state target cleavage rate” value in experiment [1] worked out at 0.189 ± 0.035; in experiment [2], 0.0178 ± 0.0076.

As to GGAGUGGAUUCUAUACAACCUACUACCUCA, the “pre-steady-state target cleavage rate” value stood at 0.175 ± 0.0091 in experiment [1] and 0.00893 ± 0.0047 in experiment [2].

As for GGAGAGGAUACUAUACAACCUACUACCUCCA, the figures for the “pre-steady-state target cleavage rate” value in experiment [1] and in experiment [2] were 0.152 ± 0.011 and 0.142 ± 0.054, respectively.

As for GGAGAGGAUACUAUACAACCUACUACGUCA, the figures for the “pre-steady-state target cleavage rate” value in experiment [1] and in experiment [2] were 0.058 ± 0.0086 and 0.00636 ± 0.0029, respectively.

As to GGAGUGGAUACUAUACAACCUACUACCUCCA, the “pre-steady-state target cleavage rate” value worked out at 0.223 ± 0.011 in experiment [1] and 0.274 ± 0.077 in experiment [2].

Consider GGAGUGGAUACUAUACAACCUACAACCUCA, for which the “pre-steady-state target cleavage rate” value in experiment [1] turned out to be 0.0801 ± 0.011; in experiment [2], 0.00468 ± 0.0018.

Take GGAGACCAUACUAUACAACCUACUACCUA: the “pre-steady-state target cleavage rate” value in experiment [1] turned out to be 0.125 ± 0.016; in experiment [2], 0.0149 ± 0.0065.

GGAGACCUAUCUAUACAACCUACUAUCUCA: the “pre-steady-state target cleavage rate” value came to 0.0794 ± 0.013 in experiment [1] and 0.00591 ± 0.004 in experiment [2].

GGAGAGGUAUCUAUACAACCUACUACCUCA: the results for the “pre-steady-state target cleavage rate” value in experiment [1] and in experiment [2] were 0.0739 ± 0.0068 and 0.0113 ± 0.0061, respectively.

Consider GGAGUGGAUAGUAUACAACCUACUACGUCA, for which the “pre-steady-state target cleavage rate” value turned out to be 0.0386 ± 0.0083 in experiment [1] and 0.00277 ± 0.0018 in experiment [2].

In the case of GGAGUGGAUACUAUUCAACCUAGUACCUCA, the figures for the “pre-steady-state target cleavage rate” value in experiment [1] and in experiment [2] were 0.0485 ± 0.0085 and 0.00286 ± 0.0013, respectively.

Consider GGAGACGUAACUAUACAACCUACUACCUCA, for which the “pre-steady-state target cleavage rate” value in experiment [1] is 0.166 ± 0.018; in experiment [2], 0.0248 ± 0.0098.

GGAGAGGAUACUAUACAACCUUCAACCUCA: the results for the “pre-steady-state target cleavage rate” value in experiment [1] and in experiment [2] were 0.00483 ± 0.0021 and 0.00352 ± 0.0022, respectively.

As to GGAGACGAUACUAUACUACCUACUAGCUCA, the figures for the “pre-steady-state target cleavage rate” value in experiment [1] and in experiment [2] were 0.124 ± 0.018 and 0.00251 ± 0.0018, respectively.

In the case of GGAGAGGAUACUAUACAACCUACUACCCCA, the “pre-steady-state target cleavage rate” value in experiment [1] was determined as 0.119 ± 0.02; in experiment [2] it was 0.00713 ± 0.0022.

GGAGACGAUACUAUUCUACCUACUACCUCA: the “pre-steady-state target cleavage rate” value is 0.173 ± 0.012 in experiment [1] and 0.00416 ± 0.0035 in experiment [2].

GGAGAGGAUACAUUACAACCUACUACCUCA: the figures for the “pre-steady-state target cleavage rate” value in experiment [1] and in experiment [2] were 0.148 ± 0.012 and 0.007 ± 0.0035, respectively.

Turning to GGAGACGAUACUAUAGAACCUACUACCUGA, the entries for the “pre-steady-state target cleavage rate” value in experiment [1] and in experiment [2] were 0.0908 ± 0.021 and 0.00292 ± 0.0011, respectively.

As to GGAGACCUUACUAUACGACCUACUACCUCA, the “pre-steady-state target cleavage rate” value in experiment [1] turned out to be 0.0683 ± 0.0088; in experiment [2] it was 0.016 ± 0.0076.

Regarding GGAGUGCAUACUAUACUACCUACUACCUCA, the “pre-steady-state target cleavage rate” value in experiment [1] is 0.161 ± 0.0089; in experiment [2], 0.00588 ± 0.0029.

As to GGAGACCUAUCUAUACAACGUACUACCACA, the “pre-steady-state target cleavage rate” value in experiment [1] is 0.0153 ± 0.0035; in experiment [2], 0.00343 ± 0.0031.

Take GGAGACCAAUGUAUACAACCUACUACCUCA: the figures for the “pre-steady-state target cleavage rate” value in experiment [1] and in experiment [2] were 0.0592 ± 0.01 and 0.0133 ± 0.0056, respectively.

As to GGAGUGGGAUACUAUACAACCUACUACCUCA, the results for the “pre-steady-state target cleavage rate” value in experiment [1] and in experiment [2] were 0.204 ± 0.011 and 0.143 ± 0.046, respectively.

With GGAGACCUUACUAUUACAACCUACUACCUCA, the results for the “pre-steady-state target cleavage rate” value in experiment [1] and in experiment [2] were 0.117 ± 0.01 and 0.00484 ± 0.0035, respectively.

Consider GGAGUGGAUACUAUACAACCGACUACCUCA, for which the “pre-steady-state target cleavage rate” value in experiment [1] stood at 0.00279 ± 0.0026; in experiment [2], 0.00469 ± 0.0016.

With GGAGACGAAACUAUACAACCUACAACCUCA, the entries for the “pre-steady-state target cleavage rate” value in experiment [1] and in experiment [2] were 0.133 ± 0.031 and 0.00368 ± 0.0027, respectively.

Take GGAGACCUAACUAUCACAACCUACUACCUCA: the “pre-steady-state target cleavage rate” value turned out to be 0.085 ± 0.025 in experiment [1] and 0.00495 ± 0.0033 in experiment [2].

On to GGAGAGGAUACUAAACAUCCUACUACCUCA, for which the results for the “pre-steady-state target cleavage rate” value in experiment [1] and in experiment [2] were 0.276 ± 0.022 and 0.00524 ± 0.0024, respectively.

Regarding GGAGACGAUUACUAUACAACCUACUACCUCA, the “pre-steady-state target cleavage rate” value in experiment [1] came to 0.147 ± 0.0094; in experiment [2] it was 0.0159 ± 0.0066.

Turning to GGAGUGGCUACUAUACAACCUACUACCUCA, the “pre-steady-state target cleavage rate” value in experiment [1] amounted to 0.19 ± 0.012; in experiment [2], 0.0198 ± 0.0079.

For GGAGAGGAUACUAUACAACCUAACUACCUCA, the “pre-steady-state target cleavage rate” value in experiment [1] stood at 0.0231 ± 0.0035; in experiment [2], 0.00656 ± 0.0027.

As to GGAGAGGAUACUAAACUACCUACUACCUCA, the “pre-steady-state target cleavage rate” value is 0.167 ± 0.011 in experiment [1] and 0.00323 ± 0.003 in experiment [2].

For GGAGUGGAUACUAUACAACUACUACCUCA, the “pre-steady-state target cleavage rate” value turned out to be 0.0608 ± 0.0047 in experiment [1] and 0.00835 ± 0.0039 in experiment [2].

Regarding GGAGACGAUACUAUACAACCUACAAGCUCA, the “pre-steady-state target cleavage rate” value in experiment [1] came to 0.0171 ± 0.0086; in experiment [2], 0.00381 ± 0.0023.

As to GGAGAGGAGACUAUACAACCUACUACCUCA, the “pre-steady-state target cleavage rate” value in experiment [1] worked out at 0.25 ± 0.052; in experiment [2] it was 0.0151 ± 0.0058.

GGAGACGAUCACUAUACAACCUACUACCUCA: the “pre-steady-state target cleavage rate” value in experiment [1] amounted to 0.131 ± 0.019; in experiment [2], 0.0768 ± 0.029.

GGAGUGGAUACUAUACAUCCAACUACCUCA: the “pre-steady-state target cleavage rate” value in experiment [1] came to 0.00718 ± 0.0021; in experiment [2] it was 0.00457 ± 0.0019.

In the case of GGAGACCUUACUAUACAACCUACUACCAGA, the entries for the “pre-steady-state target cleavage rate” value in experiment [1] and in experiment [2] were 0.107 ± 0.017 and 0.00482 ± 0.0036, respectively.
